# Laboratory results published in PubChem BioAssay (NCI).
# About 83,000 compounds went through this panel and 20% of them were active in at least one assay; those are over-represented in the sample as a whole.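 Each cell line was grown in a 96-well plate and treated with one concentration of compound for 48 hours. Values below 10 were considered active.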 Unmarked numbers belong to inactive results. Active and inactive are the calls of the source.
# Assays:
# Assay in all cases: NCI-60 one-dose screen, 48 h (100 = growth as untreated, 0 = no growth, -100 = all killed)
# Conditions in all cases: 10 µM unless noted
# HCT-15 colon = tested on: HCT-15 colon
# HT29 colon = tested on: HT29 colon
# SNB-75 CNS = tested on: SNB-75 CNS
# SNB-19 CNS = tested on: SNB-19 CNS
# U251 CNS = tested on: U251 CNS
# PC-3 prostate = tested on: PC-3 prostate
# SK-MEL-5 melanoma = tested on: SK-MEL-5 melanoma
# UACC-62 melanoma = tested on: UACC-62 melanoma
# LOX IMVI melanoma = tested on: LOX IMVI melanoma
# SK-MEL-28 melanoma = tested on: SK-MEL-28 melanoma
SMILES,growth (HCT-15 colon),growth (HT29 colon),growth (SNB-75 CNS),growth (SNB-19 CNS),growth (U251 CNS),growth (PC-3 prostate),growth (SK-MEL-5 melanoma),growth (UACC-62 melanoma),growth (LOX IMVI melanoma),growth (SK-MEL-28 melanoma)
O=C(Cn1cc(CN2C(=O)c3ccccc3S2(=O)=O)nn1)Nc1nc2ccccc2s1,107%,97.9%,81.2%,98.1%,98.7%,93.2%,104%,97.5%,92.5%,106%
Clc1ccc2c(c1)N(c1ncnc3ccc(-c4cnc5[nH]ncc5c4)cc13)CC2,25%,19.3%,-16.8% (active),42.8%,39.8%,23.8%,46.5%,8.23% (active),18.4%,44.1%
C1=CN2CC(c3ccccc3)=NNC2c2ccccc21 (stereo not given),96.6%,99.4%,37.5%,105%,103%,81.9%,92.8%,75.5%,92.8%,126%
CCOC(=O)c1cc(C(=O)c2cc(OC)c(OC)c(OC)c2)n2ccc(-c3ccncc3)cc12,99.4%,91.5%,88.8%,94.4%,93.2%,75.2%,82.8%,98.4%,99%,110%
C#CCOc1ccc2ncnc(Nc3cccc(NC(=O)C=C)c3)c2c1,71.1%,42.7%,60.5%,73.9%,73.1%,82.2%,77.5%,64.1%,62.5%,86.3%
CCOC(=O)c1cc(-c2ccc([N+](=O)[O-])cc2)n(-c2ccc(C(=O)O)c(O)c2)c1C,50.2%,44.2%,53.5%,90.7%,70.9%,23.5%,52%,54%,66.8%,90.5%
COc1ccc2nc(NC(=O)CSc3nnc4n3S(=O)(=O)c3ccccc3N4C)sc2c1,101%,114%,93.5%,112%,102%,94.7%,95.1%,87.3%,92%,117%
O=C(NNc1nccc(Nc2ccc(S(=O)(=O)Nc3ccncc3)cc2)n1)c1ccccc1,107%,94.4%,99%,109%,99.6%,100%,102%,101%,-40.5% (active),106%
O=C(/C=C(/C=C/c1cccc2[nH]ccc12)OB(F)F)/C=C/c1cccc2[nH]ccc12,-58.4% (active),-52.8% (active),-40.4% (active),-7.8% (active),-87% (active),-42.5% (active),-78.3% (active),-51.8% (active),-81.1% (active),-14.3% (active)
O=C(NCCCN1CCOCC1)c1cccc(N2C(=O)/C(=C/c3ccc(F)cc3)SC2=S)c1,99.8%,108%,62.5%,92.8%,100%,75.3%,97.3%,88.4%,87.3%,104%
COc1ccc(NC(=O)c2sc3nc(C)c(C(=O)/C=C/c4cccc(OC)c4)cc3c2N)cc1,-12.8% (active),1.21% (active),11.2%,8.88% (active),1.61% (active),55.2%,71.3%,56.6%,-73.1% (active),80.7%
COc1ccc2c(c1)[n+]([O-])c(C(=O)/C=C/C=C(\Cl)c1cc(OC)c(OC)c(OC)c1)c(C)[n+]2[O-],95.4%,101%,-26% (active),55.9%,8.58% (active),93%,121%,68.2%,41.7%,99.1%
COC(=O)c1c2c(c(C)[n+]([O-])c1C)C(=O)C=C(NCc1ccc(Br)cc1)C2=O,-63% (active),-5.46% (active),-98.6% (active),-87.2% (active),-41% (active),-11.1% (active),-97.5% (active),-59.5% (active),-75.7% (active),-39.6% (active)
CCOC(=O)C#Cc1c(C(=O)OCC)nnn1[C@@H]1O[C@H](CO)[C@H]2OC3(CCCCC3)O[C@H]21,-38.8% (active),7.93% (active),73.1%,96%,104%,86.7%,96.2%,91.6%,20.1%,101%
CCCC(O)Cn1ncc(C(=O)OCC)c1NC(=O)NCc1ccccc1F (stereo not given),105%,81.1%,98.9%,102%,93.8%,93.4%,93.2%,86.3%,93.9%,110%
Cc1cc(N)c2cc(NC(=O)/C=C\c3ccccc3Cl)ccc2n1,10.9%,-64.4% (active),-90.8% (active),-86.3% (active),-85.9% (active),-91.5% (active),-94.9% (active),-80.9% (active),-75.1% (active),-96.1% (active)
CC1Cc2c(Cl)ncnc2N(C)c2ccc(F)cc21 (stereo not given),106%,90.6%,59.8%,104%,89.7%,87.5%,76.9%,99.6%,92.3%,86.5%
COC(=O)c1c2c(c(C)[n+]([O-])c1C)C(=O)C=C(NCc1ccc(OC)cc1)C2=O,-43.9% (active),3.5% (active),-97% (active),-73.8% (active),-45.7% (active),-6.9% (active),-96.6% (active),-75.1% (active),-12% (active),-6.37% (active)
N=C(N)c1ccc(-c2ccc(-c3ccc(Cl)cc3)s2)nc1,-78.1% (active),-38.1% (active),95.8%,49.9%,-68.1% (active),-75.3% (active),82.8%,89.9%,-89% (active),108%
Cc1ccc(-n2c(=S)[nH]c3sc4c(c3c2=O)CCC(=O)C4)cc1,25%,55.9%,28.1%,30.9%,36.7%,41%,26.7%,10.3%,36.3%,53%
Cc1ccc(Sc2nnc(/N=C3\C(=O)Nc4ccccc43)s2)cc1,105%,111%,87.5%,101%,97.4%,99.7%,107%,103%,97.8%,105%
COc1ccc2c(c1)c(-c1noc(C(=O)c3cn(C)c4ccc(Br)cc34)n1)cn2C,113%,92.5%,101%,102%,101%,95.3%,100%,93%,96.8%,117%
COc1ccc(C(=O)Nc2ncc(Cc3cccc(Cl)c3)s2)cc1OC,23.4%,9.89% (active),19.8%,34.2%,28.4%,27.4%,-25.9% (active),10.6%,7.25% (active),10.9%
O=C1/C(=C/c2ccc(F)cc2)COc2ccc(O)cc21,60.7%,48.7%,83.7%,90.4%,60.8%,89.2%,98.5%,85.2%,22.5%,103%
Cc1ccc(Cl)cc1Nc1nc(C(F)(F)F)ccc1C(=O)N/N=C/c1cccnc1,19.2%,34.6%,52%,36.8%,2.89% (active),32.4%,-16.4% (active),27.6%,18.6%,39.9%
Cc1cc(Cl)ccc1Nc1nc(C(F)(F)F)ccc1C(=O)N/N=C/c1ccc([N+](=O)[O-])cc1,-1.51% (active),-26.6% (active),-12.2% (active),22.7%,-13.9% (active),-43.7% (active),84.7%,12.6%,7.3% (active),5.64% (active)
C=C(C)[C@@H]1CC[C@]2(C)[C@H](CC=C3[C@@H]4[C@H](C)[C@@H](C)CC[C@]4(CO)CC[C@]32C)[C@@]1(C)CCCN,-39.1% (active),-44.5% (active),18.5%,72.3%,-74.3% (active),11%,67.1%,79.4%,-99% (active),-35.3% (active)
